Structures are written as SMILES. Inconclusive results are not listed. Values without a mark were called inactive. Calls come from the whole dose curve; as a rule, active = well fitted activation curve with a large enough effect in the repeat runs; inconclusive = weak or mixed curves; inactive = flat fitted curve, though single readings scatter. Where a SMILES comes first, the peptide text is derived from it.
% is set by controls: 0 for no effect and ±100 for the full control effect.

This assay in a line: A CellTox Green Cytotoxicity Assay to monitor cytotoxicity in HEK293 cells - 24 hour (AID 1224875). Note: nearly all actives have a fitted effect of over 45% in size. Particulars: CellTox Green fluorescence; series mostly up to 76.8 µM; activity change: at the top concentration. The text has this:
National Center for Advancing Translational Sciences [NCATS]
NIH Chemical Genomics Center [NCGC]
U.S. Environmental Protection Agency [EPA]
National Institutes of Environmental Health Sciences [NIEHS]
National Toxicology Program [NTP]
Cell-based models are critical for drug discovery. Determining the natural cytotoxic effects resulting from test compounds is an essential research activity. A CellTox Green Cytotoxicity Assay to monitor cytotoxicity in real time of continues cell culture during 40 hours of the compound treatment was used to screen Tox21 10K library compounds in Hek293 cells. CellTox Green Cytotoxicity Assay is a nonlytic, homogeneous, biofluorescent method to measure cytotoxicity in cell culture after experimental manipulation. The assay system uses a proprietary asymmetric cyanine dye that is excluded from viable cells but preferentially stains the dead cell's DNA. […] Viable cells produce no appreciable increases in fluorescence. Therefore, the fluorescence signal produced by the binding interaction with dead cell DNA is proportional to cytotoxicity.
The mixture of Hek293 cell suspension and reagents were dispensed at 600cells/6 ul/well in 1536-well tissue culture treated black solid bottom plates using a Multidrop dispenser. After the assay plates were incubated at a 37 C/5% CO2 incubator for 5 hours, 23 nL of compounds dissolved in DMSO, positive and negative controls was transferred to the assay plate by a pintool work station. The plates were incubated at 37 C for 40 hours. The fluorescence intensity were measured at 0h, 8h, 16h, 24h, 32h and 40h time points using ViewLux plate reader during compound treatment.
Take `Cc1ccc(C)c([N+](=O)[O-])c1`: the “activity change” value is 1.72%. The figure for `c1ccc(B(c2ccccc2)c2ccccc2)cc1` is -0.478%. With `CCC(=O)Oc1ccc2c(c1)CC[C@@H]1[C@@H]2CC[C@@]2(C)[C@H]1C[C@@H](OC(=O)CC)[C@@H]2OC(=O)CC`, the “activity change” value was 6.17% [at 35.3 µM, stronger effect = higher value]. In the case of `Cc1c(C(=O)c2c[nH]n(C)c2=O)ccc(S(C)(=O)=O)c1C1=NOCC1` it was -1.08% [at 35.3 µM, stronger effect = higher value]; in that of `CCOCCOCC`, -0.978%; in that of `Cc1c(N)cccc1Cl`, -4.48%. The figure for `CCn1cc(C(=O)O)c(=O)c2cnc(N3CCCC3)nc21` is 4.09% [at 6.97 µM, stronger effect = higher value]; for `Cc1ccc2c(c1)C(=O)c1ccccc1C2=O` it is -7.17%; for `CC1CC(=O)CC(C)(C)C1` (stereo not given) it is -2.59%. The figure for `CCCCOC(=O)[C@H](C)O` is -1.41%; for `O=C(CCCl)NCCc1ccccc1` it is -8.47% [at 35.3 µM, stronger effect = higher value].

In the case of `OCC(O)CN1CCN(c2ccccc2)CC1` (stereo not given), the “activity change” value is -2.31% [at 35.3 µM, stronger effect = higher value].

For the compound `CC(=O)N[C@@H](CO)C(=O)N[C@@H](CC(=O)O)C(=O)N[C@@H](CCCCN)C(=O)N1CCC[C@H]1C(=O)O` (Ac-SDKP-OH), the “activity change” value is -5% [at 35.3 µM, stronger effect = higher value]. The figure for `CC(=O)c1cc(C)oc1C` is -7.66%; for `CCN1CCCC1CN` (stereo not given) it is -15.4% [at 35.3 µM, stronger effect = higher value]. Turning to `CCCC(CC)c1ccccc1` (stereo not given), the “activity change” value was 4%.

Consider `CC(=O)O[C@H]1C[C@@H]2CC[C@@]1(C)C2(C)C`, for which the “activity change” value was 5.89%.

With `CCCCCCCCCCCCCBr`, the “activity change” value is -33.5%.

As to `Cn1c(=O)c2c(ncn2CCO)n(C)c1=O`, the “activity change” value is -2.8% [at 35.3 µM, stronger effect = higher value].

Consider `COCCc1ccccn1`, for which the “activity change” value is -17.6% [at 35.3 µM, stronger effect = higher value]. For `O=C1CCCCO1`, the “activity change” value is -9.28%. The figure for `C[Si]1(C)O[Si](C)(C)O[Si](C)(C)O[Si](C)(C)O[Si](C)(C)O1` is -20.5%; for `Cc1ccc(N)cc1S(=O)(=O)O` it is 26.1%.

With `CC1=NN(c2ccc(S(=O)(=O)O)cc2)C(=O)C1`, the “activity change” value is 1%. The figure for `COC(=O)/C=C\C(=O)O` is 6.21%. In the case of `COc1cc(OC)nc(O[C@H](C(=O)O)C(OC)(c2ccccc2)c2ccccc2)n1` it was -19.4% [at 35.3 µM, stronger effect = higher value]; in that of `COc1cc(/C=C/C(N)=O)cc(OC)c1OC`, 0.859% [at 35.3 µM, stronger effect = higher value].

Turning to `COS(=O)(=O)O`, the “activity change” value was -8.55%. In the case of `N[C@@H](CSCCCO)C(=O)O` it was 1.71% [at 15.8 µM, stronger effect = higher value]; in that of `CCCCCCCCCCCCCCC(=O)NC(CO)CCCCCCCCCCCCCC` (stereo not given), 6.52%.

Regarding `COC(=O)CCCCC(=O)O`, the “activity change” value was -8.51%. Consider `CC(=O)OC1CCCCC1C(C)(C)C` (stereo not given), for which the “activity change” value was -17.4%. In the case of `O=C(O)CONC(=O)c1ccccc1` it was 0.0108%; in that of `O=C1CCC(=O)N1Cl`, -1.83%. As for `CCCCCCCCCOC(=O)c1ccccc1C(=O)OCCCCCCCCC`, the “activity change” value was -3.9%.

Take `CC(=O)CCc1ccc(OC(C)=O)cc1`: the “activity change” value is -12.5%. With `CC(C)NC(=O)c1ccc(C=O)cc1`, the “activity change” value is -8.74% [at 35.3 µM, stronger effect = higher value]. As for `CC(=O)CCC1=C(C)CCCC1(C)C`, the “activity change” value is 23.2%. For the compound `Cc1cccc(Cl)c1`, the “activity change” value is -4.04%.

For the compound `C=C(C)C1CC=C(C)C(=O)C1` (stereo not given), the “activity change” value is -9.74%.

The values are drawn from PubChem BioAssay (Tox21).
